Measurements reported in PubChem BioAssay.
Activity calls are given as the source filed them.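 The calls were made as follows, unless noted: active = NADPH fluorescence slope more negative than the mean of all samples by about 3 SD, 99.7% confidence; inactive = the rest.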

Experiments:
[1] = inhibitors of TNFa-induced NFkB p65 translocation, primary screen, imaging, HUVEC, MLSMR starter and 10KST1 sets (AID 438;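 active = inhibition above 20% together with a positive visual image hit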;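 also: compound added about 3h40 before a 20 min TNFalpha stimulation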;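 as to inhibition: signal is the nuclear over cytoplasmic p65 intensity ratio per well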); details: HUVEC TNFa-induced p65 nuclear translocation; cell count: measured here: nuclei count (cytotoxicity indicator), at 2.08 µM; inhibition: at 2 µM, stronger effect = higher value, 0% TNFa-plus-vehicle, 100% no-TNFa wells
[2] = inhibitors of mutant huntingtin aggregation, primary screen, imaging, exon1htt(103Q)mCFP cells, high-content imaging (AID 483;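 active = visual image review flags a hit and inhibition of aggregation exceeds 20%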;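 also: compound exposure lasted 3 days before fixation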;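 as to nuclei count: percent of the per-plate median nuclei count of sample wells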); details: exon1htt(103Q)mCFP cell line, aggregate imaging, at 2 µM; inhibition of aggregation: stronger effect = higher value; nuclei count: measured here: cell count, toxicity
[3] = inhibitors of E-selectin induction by TNFa, primary screen, imaging, HUVEC, immunofluorescence, MLSMR starter and 10KST1 sets (AID 487;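 active = visually confirmed hit in the image check and inhibition above 20%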;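 as to inhibition: signal is fraction of cell area covered by stained E-selectin grains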;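 as to nuclei count: 100% = median nuclei count of all wells on the same plate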); details: HUVEC TNFalpha-induced E-selectin immunofluorescence imaging, at 2 µM; inhibition: stronger effect = higher value; nuclei count: measured here: cell number, toxicity
[4] = target: Voltage-gated potassium channel subunit beta-2 (Rattus norvegicus) (UniProt P62483); assay: KvBeta enzyme negative modulators, primary screen, biochemical, NADPH fluorescence (AID 622;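 active = fluorescence slope higher than the sample average by over 3 SD, cut at about -0.22 in these data, passing the limit was not always enough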;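 also: slope of raw intensity against log time taken from 70 to 1610 s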); details: recombinant KvBeta, 4-cyanobenzaldehyde reduction, at 10 µM, stronger effect = higher value
Chain of Voltage-gated potassium channel subunit beta-2 (Rattus norvegicus) (P62483 whole entry, looked up): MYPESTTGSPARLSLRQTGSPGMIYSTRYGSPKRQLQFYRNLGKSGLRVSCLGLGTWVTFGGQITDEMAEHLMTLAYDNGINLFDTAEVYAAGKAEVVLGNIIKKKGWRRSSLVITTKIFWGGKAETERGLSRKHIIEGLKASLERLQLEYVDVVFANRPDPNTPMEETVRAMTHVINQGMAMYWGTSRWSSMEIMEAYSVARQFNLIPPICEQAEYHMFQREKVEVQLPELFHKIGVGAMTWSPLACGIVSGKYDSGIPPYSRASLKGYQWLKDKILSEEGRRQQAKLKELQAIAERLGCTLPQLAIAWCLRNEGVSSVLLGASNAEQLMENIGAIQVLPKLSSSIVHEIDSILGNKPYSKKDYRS

[5] = target: Voltage-gated potassium channel subunit beta-2 (Rattus norvegicus) (UniProt P62483); assay: KvBeta positive modulators, primary screen, biochemical, NADPH fluorescence (AID 623); details: Recombinant KvBeta, NADPH fluorescence decrease slope, 10 min; at 10 µM; stronger effect = lower value;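 also: fluorescence intensity change per second fitted from 20 to 320 s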
[6] = target: Alpha-2C adrenergic receptor (Homo sapiens) (UniProt P18825); assay: modulators of alpha2C/GIRK thallium flux, primary screen, cell-based, HEK293 alpha2C/GIRK1/2 (AID 624;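 active = fluorescence slope after compound addition differing from the mean of all screened samples at 99.7% confidence, in either direction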;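 also: slope of fluorescence ratio to pre-addition baseline per second over 15 to 24 s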); details: thallium flux BTC fluorescence, at 10 µM, actives lie on both sides
Chain of Alpha-2C adrenergic receptor (Homo sapiens) (P18825 whole entry, looked up): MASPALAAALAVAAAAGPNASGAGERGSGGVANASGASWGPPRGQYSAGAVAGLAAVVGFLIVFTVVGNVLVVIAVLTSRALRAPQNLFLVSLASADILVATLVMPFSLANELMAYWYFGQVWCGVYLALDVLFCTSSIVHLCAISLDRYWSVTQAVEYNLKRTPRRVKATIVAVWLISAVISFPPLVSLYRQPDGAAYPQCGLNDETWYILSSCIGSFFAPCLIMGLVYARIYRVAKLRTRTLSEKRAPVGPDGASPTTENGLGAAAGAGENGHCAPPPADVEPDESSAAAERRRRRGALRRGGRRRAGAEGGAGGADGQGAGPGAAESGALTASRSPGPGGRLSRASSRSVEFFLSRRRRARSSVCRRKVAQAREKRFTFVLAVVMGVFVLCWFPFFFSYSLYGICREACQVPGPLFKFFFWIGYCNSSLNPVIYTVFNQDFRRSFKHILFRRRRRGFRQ

[7] = inhibitors of Sendai virus-induced IRF3 signaling, primary screen, TLR/RLR signaling modifier project, cell-based, Sendai virus stimulus, luciferase, 10K MLSCN set (AID 602276;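 active = inhibition at or above 50% at 10 µM; inactive = inhibition below 50%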;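 also: firefly luciferase from ISG56 promoter only with Renilla not read in this screen; 0% = Sendai virus plus DMSO and 100% = medium plus DMSO without virus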); details: HEK293 RL24 IRF3 luciferase reporter, at 10 µM, stronger effect = higher value
[8] = inhibitors of poly I:C-induced TLR3 signaling, primary screen, cell-based, poly I:C stimulus, luciferase, 10K MLSCN set (AID 602277;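 active = inhibition of the reporter signal at or above 50%; inactive = inhibition below 50%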); details: HEK293-TLR3 RL24 IRF3 luciferase reporter, at 10 µM, stronger effect = higher value

Row | Structure (SMILES) | cell count [1] | inhibition [1] | inhibition of aggregation [2] | nuclei count [2] | inhibition [3] | nuclei count [3] | fluorescence slope [4] | NADPH fluorescence slope [5] | slope [6] | inhibition [7] | inhibition [8]
1 | COc1ccc(C2C(C(=O)N3CCC(C)CC3)c3ccccc3C(=O)N2C)cc1 (stereo not given) | 475 | -3.8% (inactive) | 12.4% (inactive) | 91.5% | -17.4% (inactive) | 101% | -0.54 (inactive) | -1.3e-05 (inactive) | 0.00505 (inactive) | -9.25% (inactive) | 12.2% (inactive)
2 | CC(C)CC1NC(=O)N(CC(=O)N2CCN(S(=O)(=O)c3ccc(Cl)cc3)CC2)C1=O (stereo not given) | 716 | 4% (inactive) | 11.8% (inactive) | 93% | -35.6% (inactive) | 76.3% | -0.416 (inactive) | 4.2e-06 (inactive) | 0.00417 (inactive) | 15.2% (inactive) | -5.28% (inactive)
3 | O=C1c2ccccc2C(Nc2cccnc2)N1Cc1ccccc1Cl (stereo not given) | 674 | -14.6% (inactive) | -13.6% (inactive) | 105% | -37.8% (inactive) | 109% | -0.422 (inactive) | -4.2e-05 (inactive) | 0.00424 (inactive) | 3.6% (inactive) | 18.3% (inactive)
4 | Cc1ccc(-n2nnnc2SCC(=O)c2cc(C)n(CC3CCCO3)c2C)cc1 (stereo not given) | 452 | 6.3% (inactive) | -11.9% (inactive) | 102% | -52.2% (inactive) | 121% | -0.437 (inactive) | 3.2e-05 (inactive) | 0.00567 (inactive) | 15.1% (inactive) | -0.555% (inactive)
5 | COc1ccc(-n2ncc3c(NCCCN4CCOCC4)ncnc32)cc1 | 340 | 1.4% (inactive) | -6.2% (inactive) | 116% | 1.8% (inactive) | 118% | -0.59 (inactive) | -5.4e-05 (inactive) | 0.00402 (inactive) | 44.5% (inactive) | 7.05% (inactive)
6 | Cc1ccc(-c2nnn(CC(=O)N(Cc3cccs3)C(C(=O)NC(C)(C)C)c3ccc(C)o3)n2)o1 (stereo not given) | 675 | -4% (inactive) | -2.3% (inactive) | 136% | -20.1% (inactive) | 137% | -0.361 (inactive) | -2.9e-05 (inactive) | 0.00454 (inactive) | 16.3% (inactive) | 20.6% (inactive)
7 | COC(=O)C1=C(C)NC(=O)C1(Nc1ccc(Cl)cn1)C(F)(F)F (stereo not given) | 324 | 1.8% (inactive) | 3.9% (inactive) | 95.1% | -63.7% (inactive) | 125% | -0.317 (inactive) | -1.2e-05 (inactive) | 0.00613 (inactive) | 13.8% (inactive) | 32.2% (inactive)
8 | O=C1N(c2ccccc2)C2CS(=O)(=O)CC2N1c1ccc(Br)cc1 (stereo not given) | 566 | -12.3% (inactive) | 4% (inactive) | 88.5% | -32.1% (inactive) | 127% | -0.432 (inactive) | -1.5e-05 (inactive) | 0.00616 (inactive) | 6.69% (inactive) | 17.5% (inactive)
9 | CC(C)[C@H](NC(=O)OC(C)(C)C)c1nnc(SCc2cccc(F)c2)o1 | 859 | 0% (inactive) | 15.1% (inactive) | 101% | -63.9% (inactive) | 122% | -0.46 (inactive) | -4.1e-06 (inactive) | 0.00385 (inactive) | 9.92% (inactive) | 19.5% (inactive)
10 | CCOC(=O)C1CCN(c2c(N3CCCC(C(=O)OCC)C3)c(=O)c2=O)CC1 (stereo not given) | 838 | 3.2% (inactive) | -6.4% (inactive) | 101% | -138% (inactive) | 115% | -0.616 (inactive) | 9.3e-06 (inactive) | 0.0058 (inactive) | -1.39% (inactive) | 19.7% (inactive)
11 | COc1cccc(C2C(C(N)=O)=C(C)Nc3nc(-c4ccccc4Cl)nn32)c1 (stereo not given) | 804 | -4% (inactive) | -14.6% (inactive) | 93.9% | -48.3% (inactive) | 110% | -0.416 (inactive) | -9.2e-05 (inactive) | 0.00547 (inactive) | 12.6% (inactive) | 40.8% (inactive)
12 | Cn1nnnc1SCc1cn2cccnc2n1 | 227 | 0.3% (inactive) | 9.5% (inactive) | 97.2% | -25.9% (inactive) | 117% | -0.106 (inactive) | 2.9e-05 (inactive) | 0.00615 (inactive) | 9.85% (inactive) | 9.08% (inactive)
13 | CSc1ccccc1N=CC1=C(O)CC(C)(C)CC1=O | 483 | 7.1% (inactive) | 2.4% (inactive) | 104% | -4.9% (inactive) | 119% | -0.461 (inactive) | -0.000148 (inactive) | 0.00576 (inactive) | 5.59% (inactive) | 17.7% (inactive)
14 | Cc1ccc2c(c1)NC(=O)C(CC(=O)NC1CCCCC1C)O2 (stereo not given) | 611 | 2% (inactive) | 22% (inactive) | 86.3% | 21.5% (inactive) | 114% | -0.51 (inactive) | -4.1e-05 (inactive) | 0.00567 (inactive) | 9.73% (inactive) | 1.78% (inactive)
15 | CC1CN(CC(O)COc2ccccc2C(C)(C)C)CC(C)O1 (stereo not given) | 609 | -29.6% (inactive) | -10.6% (inactive) | 108% | -32.5% (inactive) | 101% | -0.509 (inactive) | 1.1e-05 (inactive) | 0.00559 (inactive) | 10.2% (inactive) | 23.2% (inactive)
16 | O=C(Nc1ccon1)c1csc2c1CCCC2 | 332 | 1.2% (inactive) | -60% (inactive) | 104% | -52.8% (inactive) | 107% | -0.396 (inactive) | -5.9e-05 (inactive) | 0.00515 (inactive) | -0.246% (inactive) | 11.9% (inactive)
17 | COc1cccc(-c2noc(-c3cccs3)n2)c1 | 390 | -0.7% (inactive) | 11.7% (inactive) | 110% | -29.5% (inactive) | 131% | -0.619 (inactive) | 2.2e-06 (inactive) | 0.00482 (inactive) | 6.14% (inactive) | -8.84% (inactive)
18 | CCCCn1c2c(c3ccccc31)CCc1nonc1-2 | 664 | -4% (inactive) | 8.5% (inactive) | 75.1% | -16.7% (inactive) | 100% | -0.601 (inactive) | 4.9e-06 (inactive) | 0.00755 (inactive) | -16.3% (inactive) | 13.4% (inactive)
19 | N#Cc1ccccc1Cn1c(=O)n(Cc2ccc(C(=O)NCc3ccco3)cc2)c(=O)c2ccccc21 | 689 | -11.4% (inactive) | -4.5% (inactive) | 83.9% | -47.4% (inactive) | 92.1% | -0.5 (inactive) | 2e-05 (inactive) | 0.00719 (inactive) | 1.35% (inactive) | -0.0219% (inactive)
20 | N/C(=N/O)c1nc(N2CCCCC2)nc(N2CCCCC2)n1 | 640 | -16.2% (inactive) | -135% (inactive) | 53.7% | -50.5% (inactive) | 81.9% | -0.498 (inactive) | 8.9e-06 (inactive) | 0.00632 (inactive) | 8.03% (inactive) | 24.6% (inactive)
21 | CC(C)c1nccn1S(=O)(=O)c1cc(Cl)ccc1Cl | 582 | -11.9% (inactive) | 6.2% (inactive) | 110% | 20.8% (inactive) | 122% | -0.422 (inactive) | -4.2e-05 (inactive) | 0.0045 (inactive) | 8.92% (inactive) | 31% (inactive)
22 | COc1cccc(-c2nnc(SCC(N)=O)n2-c2ccc(Cl)cc2)c1 | 327 | -6.5% (inactive) | -11.9% (inactive) | 107% | -60.5% (inactive) | 94.5% | -0.495 (inactive) | -0.000142 (inactive) | 0.00431 (inactive) | 8.3% (inactive) | 13.1% (inactive)
23 | COCCn1c(SCC(=O)N(C(C)C)C(C)C)nnc1-c1cc2ccccc2cc1O | 362 | 0% (inactive) | 25.9% (inactive) | 88.5% | -1% (inactive) | 97.7% | -0.366 (inactive) | 1.3e-05 (inactive) | 0.00457 (inactive) | 11.9% (inactive) | 20.1% (inactive)
24 | CCOCCCNC(=O)C1CCN(S(=O)(=O)c2c(C)noc2/C=C\c2ccc(OC)cc2)CC1 | 345 | 1.2% (inactive) | 32.8% (inactive) | 99.9% | -122% (inactive) | 114% | -0.36 (inactive) | 3.9e-05 (inactive) | 0.00493 (inactive) | -4.28% (inactive) | 0.813% (inactive)
25 | CN1CCN(c2oc(COc3ccc(-c4ccccc4)cc3)nc2C#N)CC1 | 3 | 117% (active) | 18.4% (inactive) | 98.4% | -35.9% (inactive) | 111% | -0.425 (inactive) | 1e-05 (inactive) | 0.00577 (inactive) | 8.52% (inactive) | -19.8% (inactive)
